Test results: the supplement of paper PMC9262897, “Low-cost anti-mycobacterial drug discovery using engineered E. coli” (Nature Communications, 2022)
Counter-ions that a name gives are not always drawn. ± gives the standard deviation of the averaged measurements.

system: E. coli TESEC Mtb Alr; assay: growth (OD600 after 10 h); higher = more growth (less inhibition); conditions: arabinose 100000 nM; compound 0.1 mM; raw OD600 reference: median of DMSO wells 0.201, cell-free background 0.041
Protocol: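 TESEC Mtb Alr E. coli, or the Alr+ wild-type control, in 384-well plates with Prestwick library compounds at 0.1 mM and 1% DMSO, across arabinose induction levels of 1E3 to 1E7 nM. Growth is read as OD600 after 10 h at 37 °C in triplicate biological replicates.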

Row | SMILES | growth
1 | CC(CCc1ccccc1)NC(C)C(O)c1ccc(O)cc1 (stereo unspecified) [Nylidrin] | 0.167 ± 0.0039
2 | NCCCNCCSP(=O)(O)O [Amifostine] | 0.253 ± 0.011
3 | CCC1(c2ccc(N)cc2)CCC(=O)NC1=O (stereo unspecified) [Glutethimide, para-amino] | 0.222 ± 0.029
4 | CCN(CC)C(C)C(=O)c1ccccc1 (stereo unspecified) [Amfepramone hydrochloride] | 0.179 ± 0.027
5 | C=C(C)[C@@H]1[C@H]2OC(=O)[C@@H]1[C@]1(O)C[C@H]3O[C@]34C(=O)O[C@H]2[C@]14C [Picrotoxinin] | 0.215 ± 0.023
6 | CC1C=CC=CCCC=CC=CC=CC=CC(OC2OC(C)C(O)C(N)C2O)CC2OC(O)(CC(O)C(O)CCC(O)CC(O)CC(O)CC(=O)OC(C)C(C)C1O)CC(O)C2C(=O)O (stereo unspecified) [Nystatine] | 0.345 ± 0.014
7 | CC(C)CC(N(C)C)C1(c2ccc(Cl)cc2)CCC1 (stereo unspecified) [Sibutramine HCl] | 0.193 ± 0.032
8 | CCC1(CC)C(=O)C=CNC1=O [Pyrithyldione] | 0.207 ± 0.017
9 | CCN(C)C(=O)Oc1cccc([C@H](C)N(C)C)c1 [Rivastigmine] | 0.213 ± 0.02

same assay, conditions: arabinose 1000000 nM; compound 0.1 mM; raw OD600 reference: median of DMSO wells 0.193, cell-free background 0.041

Row | SMILES | growth
10 | CC(N)C(O)c1ccccc1 (stereo unspecified) [Phenylpropanolamine hydrochloride] | 0.19 ± 0.011
11 | CC[C@@]1([C@@H]2O[C@@H]([C@H]3O[C@@](O)(CO)[C@H](C)C[C@@H]3C)C[C@@H]2C)CC[C@H]([C@]2(C)CC[C@]3(C[C@H](O)[C@@H](C)[C@@H]([C@@H](C)[C@@H](OC)[C@H](C)C(=O)O)O3)O2)O1 [Monensin sodium salt] | 0.159 ± 0.0076
12 | CC(C)[N+](C)(CCC(C(N)=O)(c1ccccc1)c1ccccc1)C(C)C [Isopropamide iodide] | 0.147 ± 0.0039
13 | CN1C[C@H](C(=O)N[C@]2(C)O[C@@]3(O)[C@@H]4CCCN4C(=O)[C@H](Cc4ccccc4)N3C2=O)C[C@@H]2c3cccc4[nH]cc(c34)C[C@H]21 [Dihydroergotamine tartrate] | 0.0579 ± 0.0025
14 | CN1[C@@H]2C[C@@H](OC(=O)[C@H](CO)c3ccccc3)C[C@H]1[C@@H]1O[C@@H]12 [Scopolamine hydrochloride] | 0.182 ± 0.0041
15 | CN1[C@@H]2CC[C@H]1C[C@@H](OC(=O)[C@H](CO)c1ccccc1)C2 [Hyoscyamine (L)] | 0.176 ± 0.005
16 | CN(C)C(=O)Oc1ccc[n+](C)c1 [Pyridostigmine iodide] | 0.181 ± 0.0086
17 | CC[N+]1(C)CCCC(OC(=O)C(O)(c2ccccc2)c2ccccc2)C1 (stereo unspecified) [Pipenzolate bromide] | 0.186 ± 0.0047
18 | CC(Cc1ccccc1)NCCC(c1ccccc1)c1ccccc1 (stereo unspecified) [Prenylamine lactate] | 0.0393
19 | C#C[C@]1(O)CC[C@H]2[C@@H]3CCC4=CC(=O)CC[C@]4(C)[C@H]3CC[C@@]21C [Ethisterone] | 0.172 ± 0.0021
20 | CCNCC(O)c1cccc(O)c1 (stereo unspecified) [Etilefrine hydrochloride] | 0.193 ± 0.0032
21 | COc1cccc(C2(O)CCCCC2CN(C)C)c1 (stereo unspecified) [Tramadol hydrochloride] | 0.193 ± 0.012
22 | C=CCN1CC[C@]23c4c5ccc(O)c4O[C@H]2C(=O)CC[C@@]3(O)[C@H]1C5 [Naloxone hydrochloride] | 0.178 ± 0.0076
23 | O=c1[nH]c2ccccc2n1C1CCN(CCCC(c2ccc(F)cc2)c2ccc(F)cc2)CC1 [Pimozide] | 0.106 ± 0.0046
24 | CC[C@@H](CO)NC(=O)[C@@H]1C=C2c3cccc4[nH]cc(c34)C[C@H]2N(C)C1 [Methylergometrine maleate] | 0.119 ± 0.0017
25 | C[C@]12Cc3c[nH]nc3C[C@@H]1CC[C@@H]1[C@@H]2CC[C@@]2(C)[C@H]1CC[C@]2(C)O [Stanozolol] | 0.141 ± 0.0057
26 | CN1CCC2(C)c3cc(O)ccc3N(C)C12 (single isomer, unassigned; (-)) [(-)-Eseroline fumarate salt] | 0.168 ± 0.0079
27 | C[C@@H]1O[C@@H](O[C@@H]2C=C3CC[C@@H]4[C@H](CC[C@]5(C)[C@@H](c6ccc(=O)oc6)CC[C@]45O)[C@@]3(C)CC2)[C@H](O)[C@H](O)[C@H]1O [Proscillaridin A] | 0.108 ± 0.0053
28 | COc1ccc(CN2CCNCC2)c(OC)c1OC [Trimetazidine dihydrochloride] | 0.172 ± 0.0071
29 | C[N+]1(C)CCOC(O)(c2ccc(-c3ccc(C4(O)C[N+](C)(C)CCO4)cc3)cc2)C1 (stereo unspecified) [Hemicholinium bromide] | 0.1741 ± 0.00078
30 | OC(c1ccccc1)(c1ccccc1)C1CCNCC1 [Azacyclonol] | 0.166 ± 0.0076
31 | CCN(C(C)=O)c1cccc(-c2ccnc3c(C#N)cnn23)c1 [Zaleplon] | 0.154 ± 0.0051
